A selection: hits, their analogues and other compounds. The true share with any hit is near 4.1%.
GDH-TPI inh = counter-screen for M. tuberculosis FBA inhibitors: GDH-TPI coupled enzymes; inhibition, % at 4.8 µM; GDH-TPI coupled enzyme counterscreen, NADH absorbance; actives 1.2% (n = 360,000); AID 588335; in the data active means inhibition above about 30%;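 further: 0% = DMSO wells and 100% = wells lacking the enzyme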
Mtb FBA inh = Mtb fructose-bisphosphate aldolase inhibition. purified M. tuberculosis FBA, fluorescence read-out. AID 588726. P9WQA3. actives 2.3% (n = 360,000). inhibition, % at 1 µM; in the data active means inhibition above about 27%;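 further: 0% = vehicle and 100% = reference inhibitor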
UGM FP inh = Mtb UDP-galactopyranose mutase inhibition. P9WIQ1. purified UGM, fluorescence polarization probe displacement. inhibition, % at 10 µM. actives 0.06% (n = 320,000). AID 504406; in the data active means inhibition above about 10%, passing the limit was not always enough
Vc quorum ag = inducers of Vibrio cholerae quorum light production without autoinducers; V. cholerae BH1578 lux reporter, luminescence, 6 h; activation, % at 18.7 µM; actives 0.16% (n = 350,000); AID 588436; in the data active means activation mostly above about 9.7%, no sharp cut-off
Rv3671c inh = inhibitors of M. tuberculosis serine protease Rv3671c; actives 0.048% (n = 320,000); AID 2606; P9WHR9; inhibition, % at 5.96 µM; in the data active means inhibition above about 38%;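 further: extracellular domain of Rv3671c used as enzyme; 0% = enzyme with DMSO and 100% = no enzyme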
RecA intein inh = blocks M. tuberculosis RecA intein splicing. P9WHJ3. cell-free RecA intein splicing, fluorescence. inhibition, % (concentration not given with the values). actives 0.75% (n = 290,000); in the data active means inhibition above about 30%;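 further: 0% = vehicle wells and 100% = reference inhibitor control wells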
* = called active by the depositor; i = inactive; x = no result given; + = active, no number; ! = not active in a repeat.

SMILES	GDH-TPI inh	Mtb FBA inh	UGM FP inh	Vc quorum ag	Rv3671c inh	RecA intein inh
COc1ccc(CN2CCN(c3ccccn3)CC2)c(OC)c1C	18.6	+!	-1.6	i	2.5	1.1
CCOc1ccccc1N1CCN(Cc2cn[nH]c2-c2ccc(F)cc2)CC1	1.6	31.1*	1.4	-0.9	-3.4	1.9
NS(=O)(=O)c1ccc(N2C(=O)C(=O)/C(=C(/O)c3ccccc3)C2c2ccc(Cl)cc2)cc1 (centres undefined)	38.8*	-3.3	6.1	i	-1.1	1.5
O=C(Nc1ccc(/C=C/c2nc3ccccc3o2)cc1)c1cccc(C(F)(F)F)c1	35.6*	4.3	-0.7	-1.4	-3.3	0.7
Cc1c(N=C2NN=C(c3ccc(Cl)cc3)CS2)c(=O)n(-c2ccccc2)n1C	5.1	5.0	3.1	-0.3	4.0	6.1
CCC(C)c1ccc2oc(-c3ccc(NC(=O)c4ncn[nH]4)cc3)nc2c1 (centres undefined)	31.0*	3.8	-1.5	-1.8	-7.6	-1.3
COc1ccc2cc3cc(C(=O)NCc4ccc5c(c4)OCO5)oc3nc2c1	36.8*	18.7	0.9	i	-10.7	-5.3
CCC(C(=O)OCC(=O)Nc1ccc2[nH]c(=O)[nH]c2c1)c1ccccc1 (centres undefined)	-14.3	-3.1	0.5	i	10.1	-4.0
COc1cc(OC)c(S(=O)(=O)NC(C)C)cc1C(=O)O	6.2	2.2	3.2	0.5	-7.2	0.9
CC1(C)CC2(OC2c2ccccc2[N+](=O)[O-])C(=O)c2ccccc21 (centres undefined)	5.3	-1.1	x	i	x	x
CC(CC(=O)Nc1ccc2c(c1)c(=O)n(C)n2Cc1ccc(F)cc1)c1ccccc1 (centres undefined)	1.8	129.5*	x	-0.2	x	x
Cc1ccc(C(=O)NC(=S)NNC(=O)c2ccccc2)cc1	21.4	-0.1	1.2	0.4	8.9	-0.1
Cc1csc(NC(=O)c2cc(=O)[nH]c3ccc(S(=O)(=O)N4CCOCC4)cc23)n1	5.7	45.9*	3.3	-0.1	1.0	-115.0
CN(CC(=O)N1CCCCCC1)S(=O)(=O)c1ccccc1	-10.0	-0.6	-1.5	0.4	-9.1	x
CSc1nc2nc(-c3ccccc3)cc(=O)n2[nH]1	6.7	-0.2	1.8	-1.8	4.7	-2.1
Cc1ccc(C)c(NCCCCC(=O)O)c1	x	-0.5	x	x	x	x
CC(C)Cc1nc(C#N)c(N2CCC(C(N)=O)CC2)o1	-1.5	-2.6	0.0	i	0.6	-1.8
Cc1c(Cl)cnc(NC(=O)COC(=O)[C@@H](NC(=O)c2ccco2)C(C)C)c1Cl	2.5	4.7	3.8	0.4	4.9	x
O=C(CSC1=NCCS1)Nc1ccc(S(=O)(=O)NC2CCCCC2)cc1	6.1	-2.9	-0.9	i	1.1	42.3*
Cc1c(Cc2ccccc2)c(=O)oc2c(O)c(O)ccc12	5.0	1.4	x	-0.2	x	6.8
Cc1cccc2c(N=NC(=O)C(C)n3cnc4ccccc4c3=O)c(O)[nH]c12 (centres undefined)	35.4*	-2.7	-1.6	-0.4	-1.1	1.4
CC(C)c1ccc(/C=C2\SC(N3CCOCC3)=NC2=O)cc1	31.7*	-0.3	0.5	-0.5	-4.8	-1.1
Cc1cc(=O)[nH]c2cc(O)ccc12	0.0	+	3.4	i	1.4	-2.9
COc1cccc(CN(C)C(=O)c2cccc(OCc3ccccc3)c2)c1	-4.5	1.9	-3.0	i	-7.0	17.4
Cc1ccc(NC(=O)CC2=NC(=O)C(CC(=O)Nc3ccccc3F)S2)cc1 (centres undefined)	32.5*	-3.2	0.4	-8.5	-3.8	-4.4
SMILES	GDH-TPI inh	Mtb FBA inh	UGM FP inh	Vc quorum ag	Rv3671c inh	RecA intein inh
Cc1ccc2[nH]c3c(N4CCc5ccccc5C4)ncnc3c2c1	16.6	8.6	0.2	-0.9	3.9	6.7
N#Cc1c(N)nc(N)nc1Nc1ccc(Br)cc1	10.9	0.2	0.6	i	-3.3	-0.7
CCCCCCCCCC[n+]1cccc2c3ccccc3ccc21	4.1	29.1*	x	-1.4	x	19.5
COc1ccc(OC)c(N2CC(O)=C(c3nc4ccccc4s3)C2=N)c1	35.8*	-2.0	-0.7	-0.3	-6.2	-1.7
COc1cccc(N/C=C(\C#N)c2ccc(OCCCF)cc2)c1	33.2*	1.6	-0.1	-0.3	8.3	-1.9
Cc1ccc(C(=O)N/N=C\c2ccc(-c3ccc(Cl)c(Cl)c3)o2)cn1	62.8*	4.2	-1.3	i	-26.4	1.0
Cc1ccccc1NC(=O)c1sc2nc(N3CCOCC3)c3c(c2c1N)CCCC3	15.3	13.1	2.3	i	2.4	-2.0
CCOc1ccc(Nc2nc3ccccc3n3cnnc23)cc1	32.5*	-1.3	x	i	-0.2	3.0
CCOc1ccc(NC(=O)Cn2cc(C(=O)c3ccco3)c3ccccc32)cc1	14.1	-2.4	0.5	i	-16.0	x
Cn1nccc1C(=O)NC1CCCc2c1cnn2-c1cc(F)cc(F)c1 (centres undefined)	7.7	+	-1.6	i	-2.0	2.9
Clc1ccccc1NN=Cc1ccccn1	46.9*	-0.6	x	i	x	x
O=C(Nc1ccc(-c2csnn2)cc1)C(Cl)(Cl)Cl	3.4	-0.8	-0.4	i	-3.7	-2.5
C=CCn1c(CC(C)(C)C)nc2ccccc21	-5.1	-1.1	2.5	-0.2	3.9	1.0
O=C(Cn1c(=O)n(Cc2ccc(F)cc2)c(=O)c2ccccc21)NCC1CCCO1 (centres undefined)	-3.0	2.1	0.1	2.8	-3.9	-1.0
Cc1c(OCC(=O)N[C@@H](CSCc2ccccc2)C(=O)O)ccc2c3c(c(=O)oc12)CCC3	8.3	2.2	x	-0.4	x	10.2
CC1(Cc2ccccc2C#N)C(=O)Nc2ccc(-c3ccccc3)cc21 (centres undefined)	-0.9	-3.1	x	i	x	x
O=c1c2ccccc2nc(/C=C/c2cccnc2)n1CCc1ccccc1	36.5*	0.4	-0.3	i	-1.3	42.9*
CC(=C/c1ccccc1)/C=C1/SC(N2CCOCC2)=NC1=O	32.0*	0.0	1.9	-0.3	1.5	1.8
CCc1ccc(CNC(=O)C2Cc3cc(S(=O)(=O)N4CCCC4)ccc3N2C(C)=O)cc1 (centres undefined)	3.4	2.4	1.2	5.4	1.4	-0.9
O=c1c2ccccc2nc(SCc2ccccc2Cl)n1Cc1ccccc1	6.4	0.7	-1.2	25.8*	-8.7	1.1
Cc1ccc(C(C)C)c(OCC(=O)N/N=C2\CC(=O)CC(C)(C)C2)c1	-3.3	-1.6	-0.2	i	-1.9	x
COc1ccc2[nH]c(C(=O)O)c(NS(=O)(=O)c3ccc(OC)c(OC)c3)c2c1	4.3	10.6	0.8	i	0.2	3.4
O=C(C=Cc1ccccc1)c1cccs1	34.4*	-4.9	x	i	x	x
CC1COc2c(N3CCN(C)CC3)c(F)cc3c(=O)c(C(=O)O)cn1c23 (centres undefined)	25.4	96.6*	3.0	i	-13.4	-1.8
Cc1ccc(S(=O)(=O)NC(=O)C2(C)CCN2C(=O)C2CCCCC2)cc1 (centres undefined)	4.4	0.1	x	-1.3	x	x

Bioassay records as filed in PubChem BioAssay.
